Hit rate of the full screen: of about 100,000 compounds, about 770 (0.77%) were called active. Cut-off read from the data, not from the text of the source: active = inhibition above about 50%; inactive = the rest. For the sample, actives were picked, then their nearest neighbours and some compounds at random.

The target of the assay is Gag-Pol polyprotein (Human immunodeficiency virus type 1 group M subtype B (isolate HXB2)) (UniProt P04585). Put plainly: RNase H inhibition, HIV 1 Gag Pol polyprotein, FRET biochemical assay, screening (AID 372). The note with it: HIV-1 RT RNase H, FRET RNA/DNA substrate fluorescence; at 10 µM; active compounds read high.
For the compound `Cc1ccc(-n2nc3ccc(NC(=O)c4cccc([N+](=O)[O-])c4)cc3n2)cc1Cl`, the inhibition is 43% (inactive).

As for `COc1ccc(-c2nc3cc(NC(=O)COc4ccc([N+](=O)[O-])cc4)ccc3o2)cc1`, the inhibition was 55% (active).

For the compound `CCOC(=O)c1c(C)[nH]c(/C=C(/C#N)C(N)=NCc2ccccc2)c1O`, the inhibition was 11% (inactive).

For the compound `N#Cc1c(SCC(=O)c2ccc(Cl)cc2)nc2c(c1-c1ccco1)CCCC2`, the inhibition was 12% (inactive).

In the case of `CCc1ccc2oc(-c3ccc(NC(=S)NC(=O)c4cccc(Cl)c4)cc3)nc2c1`, the inhibition is 17% (inactive).

`Cc1cc([N+](=O)[O-])ccc1-c1ccc(C(=O)Nc2ccc(I)cc2Cl)o1`: the inhibition is 24% (inactive).

In the case of `CCOc1ccc(NC(=O)CSc2nc3ccccc3s2)cc1`, the inhibition was 10% (inactive).

With `Cc1cccc(C(=O)NCC(O)c2ccccc2)c1` (centres undefined), the inhibition was 11% (inactive).

In the case of `O=C1C(=O)N(c2nccs2)C(c2ccccc2F)/C1=C(/O)c1ccc(Cl)cc1` (centres undefined), the inhibition was 21% (inactive).

Regarding `CCOc1ccccc1OCCOc1cccc(Br)c1`, the inhibition was 3% (inactive).

For `CCc1ccc(/C=C2\SC(=O)NC2=O)cc1`, the inhibition is 4% (inactive).

In the case of `COc1cccc2cc(-c3csc(Nc4ccc(C(C)=O)cc4)n3)c(=O)oc12`, the inhibition is 14% (inactive).

Turning to `CCOC(=O)C1=C(C)N=c2s/c(=C/c3ccc(-c4ccc(C)c([N+](=O)[O-])c4)o3)c(=O)n2C1c1ccc(N(C)C)cc1` (centres undefined), the inhibition is 43% (inactive).

Turning to `Cc1cc(S(=O)(=O)Oc2ccc3ccccc3c2)c(Cl)cc1Cl`, the inhibition was 42% (inactive).

For `COc1ccc(Cc2nc3ccccc3c(=O)n2/N=C/c2cccs2)cc1OC`, the inhibition was 23% (inactive).

For the compound `O=C(c1c(Cl)cccc1Cl)N1CCN(c2ccc(Cl)cc2)CC1`, the inhibition was 9% (inactive).

As to `COc1ccc(-c2csc(N3N=C(c4ccc(Cl)cc4)CC3c3ccc(OC)c(OC)c3)n2)cc1F` (centres undefined), the inhibition was 3% (inactive).

As for `O=C1NC(=O)N(Cc2ccco2)C(=O)/C1=C\c1cn(Cc2ccc(Cl)cc2)c2ccccc12`, the inhibition is 37% (inactive).

As to `O=S1(=O)CCC(NC(=S)N/N=C/c2ccc(Cl)c(Cl)c2)C1` (centres undefined), the inhibition is 13% (inactive).

In the case of `CCOC(=O)C1=C(C)NC2=C(C(=O)CC(c3ccc(OC)cc3)C2)C1c1ccc(O)cc1` (centres undefined), the inhibition is 11% (inactive).

On to `O=C(N/N=C/c1ccc(O)c(O)c1O)c1ccc(Cl)cc1Cl`, for which the inhibition is 61% (active).

`CN1c2ccccc2-c2ccccc2C12C=Cc1cc(Br)cc(Br)c1O2` (centres undefined): the inhibition was 17% (inactive).

As to `COc1ccc(/C=C/C(=O)NC(=S)Nc2ccc(I)cc2)cc1`, the inhibition was 8% (inactive).

In the case of `Oc1ccccc1-c1nc(-c2ccccc2)c(-c2cccs2)[nH]1`, the inhibition is 12% (inactive).

On to `Cc1cc2ncn(S(=O)(=O)c3ccc(Cl)c([N+](=O)[O-])c3)c2cc1C`, for which the inhibition was 23% (inactive).

As to `CCN1C(=O)/C(=C2\SC(=S)N(CC(=O)O)C2=O)c2ccccc21`, the inhibition is 7% (inactive).

Regarding `Cc1nc2cc(-c3ccc(I)cc3)[nH]n2c(=O)c1C`, the inhibition is 0% (inactive).

For the compound `O=C(N/N=C/c1ccc(Cl)cc1Cl)c1cc(O)cc(O)c1`, the inhibition was 6% (inactive).

`COc1ccc(OC)c(CN2CCN(Cc3cccc(Br)c3)CC2)c1`: the inhibition is 5% (inactive).

For the compound `COc1ccc(/C=C/C(=O)Oc2ccc3c(c2)C(C)=CC(C)(C)N3)cc1`, the inhibition was 16% (inactive).

For `O=C(N/N=C/c1ccc(O)c(Br)c1)c1cccc(Br)c1`, the inhibition is 0% (inactive).

On to `COc1ccc(-n2c(O)c(C=Nc3ccc(Cl)cc3)c3ccccc3c2=O)cc1`, for which the inhibition was 11% (inactive).

Regarding `COc1ccc(C(=O)NC(CC(=O)O)c2ccccc2)cc1` (centres undefined), the inhibition was 0% (inactive).

For the compound `O=C(O)c1cccc(N2C(=O)c3ccc(Br)cc3C2=O)c1`, the inhibition was 1% (inactive).

In the case of `CCOc1ccc(N2C(=O)/C(=C/c3ccc(OCc4cccc(C(=O)O)c4)cc3)C(=O)NC2=S)cc1`, the inhibition was 5% (inactive).

Take `C#CCOc1ccc(C=C2C(=O)N(C)C(=S)N(C)C2=O)cc1Br`: the inhibition was 21% (inactive).

Consider `COc1ccccc1OCC(=O)N/N=C/c1ccc(C)cc1C`, for which the inhibition was 11% (inactive).

As for `CCCOc1ncnc2sc3c(c12)CCCC3`, the inhibition was 12% (inactive).

Regarding `CCC1CCCCN1S(=O)(=O)c1ccc(Cl)c([N+](=O)[O-])c1` (centres undefined), the inhibition is 12% (inactive).

As to `Cc1cc(NS(=O)(=O)c2ccc(NC(=O)c3cc(Cl)cc(Cl)c3)cc2)no1`, the inhibition was 0% (inactive).

`Cc1ccc([N+](=O)[O-])cc1-c1ccc(/C=C(\C#N)c2nc3ccccc3[nH]2)o1`: the inhibition was 58% (active).

Take `Cc1cc([N+](=O)[O-])ccc1NC(=O)c1c(C)c(C)c(C)c(C)c1C`: the inhibition was 10% (inactive).

On to `Cc1cccc(N2CCN(C(=O)c3ccc(Br)cc3)CC2)c1C`, for which the inhibition is 18% (inactive).

Consider `CC(=O)NN1C(=O)/C(=C\c2ccc(I)o2)SC1=S`, for which the inhibition was 0% (inactive).

For the compound `Cc1ccc(C(=O)Nc2ccc3nn(-c4cccc([N+](=O)[O-])c4)nc3c2)cc1`, the inhibition is 54% (active).

As to `O=C(/C=C/c1ccccc1Cl)c1c(-c2ccccc2)c2cc(Br)ccc2[nH]c1=O`, the inhibition is 49% (inactive).

Take `COc1ccc(C(=O)CSc2nc3sc(C)c(C)c3c(=O)[nH]2)cc1C`: the inhibition is 44% (inactive).

Turning to `O=C1C2C3C=CC(CC3)C2C(=O)N1/N=C/c1ccccc1O` (centres undefined), the inhibition was 0% (inactive).

Regarding `Cc1ccc(NC(=O)C(=O)N/N=C/c2cccc(Cl)c2)cc1`, the inhibition was 1% (inactive).

As to `O=[N+]([O-])c1ccc(N/N=C/c2cc([N+](=O)[O-])ccc2O)cc1`, the inhibition was 10% (inactive).

On to `COc1c(Cl)cc(C(=O)Nc2cccc(-c3nc4cc(C)cc(C)c4o3)c2)cc1Cl`, for which the inhibition was 20% (inactive).

On to `Cc1sc(NC(=O)c2ccc(Br)o2)c(C#N)c1C`, for which the inhibition was 4% (inactive).

On to `O=C(NC(=S)Nc1cccc(C(F)(F)F)c1)c1ccc(-c2ccc(Cl)cc2)o1`, for which the inhibition is 10% (inactive).

Turning to `Cc1ccc(S(=O)(=O)NC(=O)OC(c2ccccc2)C(F)(F)F)cc1` (centres undefined), the inhibition is 0% (inactive).

In the case of `CCOc1ccc(C(=O)NC(=S)Nc2ccc3oc(-c4ccc(C)cc4)nc3c2)cc1Cl`, the inhibition is 10% (inactive).

Take `CCc1c(C)sc(NC(=O)c2ccc(OC)c(OC)c2)c1C(=O)OC`: the inhibition was 16% (inactive).

In the case of `O=C1c2ccccc2NC(c2ccccc2O)N1Cc1ccco1` (centres undefined), the inhibition is 5% (inactive).

`C=CCc1cccc2cc(C(=O)NNC(=O)CC#N)c(=O)oc12`: the inhibition is 54% (active).

For the compound `O=C(NC(=S)Nc1cc(-c2nc3ccccc3s2)ccc1Cl)c1ccccc1`, the inhibition is 37% (inactive).

For `CCc1ccc2oc(-c3ccc(NC(=S)NC(=O)c4ccc(OC)c([N+](=O)[O-])c4)cc3)nc2c1`, the inhibition was 19% (inactive).

`C/C(=N/Nc1cc(-c2ccccc2)nc(-c2ccccc2)n1)c1ccc(O)cc1`: the inhibition was 4% (inactive).

Take `O=C(Nc1ccc(Cl)c(Cl)c1)c1cccc2ccccc12`: the inhibition was 8% (inactive).

For the compound `COC(=O)c1ccc(C2N(O)C3CCCCC3N2O)cc1` (centres undefined), the inhibition is 15% (inactive).

As for `O=C1NC(=S)N/C1=C\c1ccc(-c2cc([N+](=O)[O-])ccc2O)o1`, the inhibition was 29% (inactive).

Take `Cc1nn(S(=O)(=O)c2ccc([N+](=O)[O-])cc2)c(C)c1Sc1ccc([N+](=O)[O-])cc1`: the inhibition was 18% (inactive).

Turning to `CC(=O)N(C)c1ccc(NC(=O)/C=C/c2cccc3ccccc23)cc1`, the inhibition was 53% (active).

In the case of `O=C1NC(=Nc2cccc(Cl)c2Cl)S/C1=C\c1ccc(O)c(O)c1`, the inhibition is 89% (active).

Turning to `O=C(Nc1ccccc1-c1ccccc1)c1ccc2c(c1)C(=O)N(c1ccccc1-c1ccccc1)C2=O`, the inhibition is 17% (inactive).

In the case of `O=C(COc1ccccc1)Nc1ccccc1C(=O)Nc1ccc(C(=O)O)cc1`, the inhibition was 1% (inactive).

In the case of `Cc1ccc(-c2oc3ccccc3c(=O)c2O)cc1`, the inhibition was 3% (inactive).

For `CCc1nnc(NC(=O)CCCOc2ccc(Cl)cc2C)s1`, the inhibition was 12% (inactive).

As to `Cc1oc2c(C)c(O)ccc2c(=O)c1-c1ccccc1Cl`, the inhibition is 12% (inactive).

For the compound `COc1ccc(C(=O)OCC(=O)c2ccc(Br)cc2)cc1OC`, the inhibition is 16% (inactive).

As to `CCOc1ccc(C(=O)NCc2ccco2)cc1OCC`, the inhibition is 50% (active).

As to `CCOc1cc(C(=S)N2CCCCC2)cc(Br)c1O`, the inhibition is 56% (active).

On to `COc1ccc(C(=O)Nc2ccc(Cc3ccc(NC(=O)c4ccc(OC)cc4)cc3)cc2)cc1`, for which the inhibition was 52% (active).

For `O=C(Nc1ccc2oc(-c3ccc(I)cc3)nc2c1)c1ccc2c(c1)OCCO2`, the inhibition was 15% (inactive).

On to `CCc1ccc(N2C(=O)/C(=C/c3ccc(-c4ccc(F)cc4)o3)C(=O)NC2=S)cc1`, for which the inhibition was 26% (inactive).

In the case of `O=C1C(Cl)=C(Cl)C(=O)N1c1cc(Cl)ccc1Cl`, the inhibition is 4% (inactive).

Regarding `Clc1cccc(Cl)c1OCCCN1CCCCC1`, the inhibition is 2% (inactive).

With `O=C(CSc1nc2ccccc2s1)NNC(=O)NC1CCCCC1`, the inhibition is 0% (inactive).

For the compound `O=C(Nc1ccc(F)cc1)Nc1nnc(CSCc2ccc(Cl)cc2)s1`, the inhibition was 26% (inactive).

On to `COc1ccc(C(=O)NC(=S)Nc2ccc(-c3nc4ccccc4o3)cc2)cc1Br`, for which the inhibition was 20% (inactive).

For `O=C(CSc1nc(O)cc(=O)[nH]1)C1CC1`, the inhibition was 11% (inactive).

Take `O=Cc1cccc(OCc2ccc(Cl)cc2Cl)c1`: the inhibition is 32% (inactive).

As for `CCCCn1c(O)c(/C=C2\C=Nc3ccccc32)c(=O)[nH]c1=O`, the inhibition is 25% (inactive).

With `COc1ccc2oc(C)c(C(O)c3ccccc3)c2c1` (centres undefined), the inhibition is 0% (inactive).

`Clc1cccc(OCCCCN2CCOCC2)c1Cl`: the inhibition is 55% (active).

Consider `COc1ccc(C(=O)NC(=S)Nc2ccc3ccccc3c2)cc1OC`, for which the inhibition was 17% (inactive).

Take `COc1ccc(NC(=O)/C(C#N)=C/c2cccc(O)c2)cc1`: the inhibition was 12% (inactive).

Consider `COc1cc(/C=c2\sc3nc4c(C)c(C)ccc4n3c2=O)cc(Cl)c1O`, for which the inhibition was 31% (inactive).

For `COc1ccc(Cl)cc1NC(=O)c1cc(-c2ccccc2)nc2ccccc12`, the inhibition was 0% (inactive).

Turning to `CCOc1c(Br)cc(/C=C2N=C(/C=C/c3ccccc3)OC/2=O)cc1OC`, the inhibition is 9% (inactive).

Regarding `O=C(Nc1nc2ccc3ccccc3c2s1)c1ccc(Cl)cc1`, the inhibition was 54% (active).

For the compound `COc1ccc(Cl)cc1NC(=O)c1ccc(CN(c2ccccc2)S(C)(=O)=O)cc1`, the inhibition is 56% (active).

For the compound `COc1ccccc1/C=C/C(=O)c1c(-c2ccccc2)c2cc(Cl)ccc2[nH]c1=O`, the inhibition was 60% (active).

With `COCCOC(=O)C1=C(C)NC(=S)NC1c1cc(OC)ccc1OC` (centres undefined), the inhibition is 15% (inactive).

On to `CCOC(=O)C1=C(C)N=c2s/c(=C\c3ccc(-c4ccc(Cl)c(Cl)c4)o3)c(=O)n2C1c1ccc(OC)cc1OC` (centres undefined), for which the inhibition is 10% (inactive).

On to `CC(O)c1cccc(NC(=O)c2nn3c(c2Cl)NC(c2cccs2)CC3C(F)(F)F)c1` (centres undefined), for which the inhibition was 6% (inactive).

(Values after PubChem BioAssay AID372 (MTDP, 2006).)
